This is one part of a sample in which hits are shown more often than they occur.
Cycloheximide cs: Cycloheximide Counterscreen for Small Molecule Inhibitors of Shiga Toxin | 300,000 compounds, 12% hits | cell reporter, cycloheximide protein synthesis inhibition counterscreen | max response, %; in the data active means max response mostly above about 13%, no sharp cut-off; inactive means mostly below about 14%; further: read at 38.3 µM for the half of the compounds with a filed dose; 0% is about no effect
AmpC inh detg: qHTS Inhibitors of AmpC Beta-Lactamase (assay with detergent) | AmpC hydrolysis of nitrocefin, absorbance 480 nm, 0.01% Triton | Potency, µM (highest dose often 114 µM), for inactives: at the highest dose activity change, negative = inhibition, actives largely listed as inhibitors | 370,000 compounds, 0.041% hits;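 further: potency means the concentration at half of the fitted maximal effect; 0% = no-compound wells and -100% = no-enzyme wells; nearly all actives have a fitted effect of over 25% in size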
Target sequence (P00811 whole entry, looked up): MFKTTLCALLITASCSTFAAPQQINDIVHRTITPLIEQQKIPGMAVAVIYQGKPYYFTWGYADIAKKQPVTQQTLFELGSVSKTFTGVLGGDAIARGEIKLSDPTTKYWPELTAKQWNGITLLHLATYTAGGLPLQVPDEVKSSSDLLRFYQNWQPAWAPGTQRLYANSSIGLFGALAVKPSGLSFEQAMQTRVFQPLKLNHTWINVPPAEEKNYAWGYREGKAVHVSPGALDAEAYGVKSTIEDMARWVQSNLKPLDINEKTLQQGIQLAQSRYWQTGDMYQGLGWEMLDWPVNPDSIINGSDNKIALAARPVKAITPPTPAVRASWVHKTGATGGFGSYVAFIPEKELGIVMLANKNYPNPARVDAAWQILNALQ
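20 mM phosphate pH 7.0 + 0.01% (detergent screen) or 0.0001% Triton X-100; 5.3 nM AmpC reagent; cpd preinc 15 min RT; nitrocefin (800 uM stock) to start; A480 q20 s × 4 min; Activity was normalised to no-enzyme and no-compound control wells.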
AMA1 RON2 block: qHTS for Inhibitors of AMA1-RON; Towards Development of Antimalarial Drug Lead: Primary Screen; Potency, µM (titrated, usually from 58.2 µM), for the others: at the top dose activity change, negative = inhibition, hits mostly inhibitors; 360,000 compounds, 0.2% hits; AlphaScreen AMA1-biotinylated RON2 peptide binding; AID 720542, 2013; Plasmodium falciparum AMA1 (3D7) - RON2 peptide interaction;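 further: potency means the concentration at half of the fitted maximal effect; 0% = vehicle wells and -100% = peptide control; nearly all actives have a fitted effect of over 45% in size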
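AMA1 (3D7) with his tag at 25 nM final met compounds first, then biotinylated RON2 peptide at 25 nM; detection used donor plus acceptor beads, 10 µg/mL apiece, read by AlphaScreen after 30 min at room temperature.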
Shiga inhibitor: A qHTS for Small Molecule Inhibitors of Shiga Toxin; Vero cells, Shiga toxin protein synthesis inhibition reporter; inhibition, % at 38.7 µM; 290,000 compounds, 9.2% hits; AID 2315, 2010; in the data active means inhibition mostly above about 28%, no sharp cut-off; inactive means mostly below about 43%; further: 0% is about no effect
AmpC inh no detg: qHTS Inhibitors of AmpC Beta-Lactamase (assay without detergent); P00811; Potency, µM (series often up to 57.1 µM), without a hit: at the top dose activity change, negative = inhibition, usual class: inhibitors; AmpC nitrocefin hydrolysis, absorbance 480 nm, 0.0001% Triton; 330,000 compounds, 0.52% hits;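 further: potency means the concentration at half of the fitted maximal effect; plate controls were no compound for no effect and no enzyme for full effect; nearly all actives have a fitted effect of over 20% in size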
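20 mM phosphate pH 7.0 + 0.01% (detergent screen) or 0.0001% Triton X-100; 5.3 nM AmpC reagent; cpd preinc 15 min RT; nitrocefin (800 uM stock) to start; A480 q20 s × 4 min; Activity was normalised to no-enzyme and no-compound control wells.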
SARS PLP yeast: qHTS of Yeast-based Assay for SARS-CoV PLP | S. cerevisiae expressing SARS-CoV PLpro, growth rescue | 330,000 compounds, 0.19% hits | Potency, µM (titrated, usually from 32.9 µM), for the others: at the top dose activity, positive = growth rescue, usual class: activators; calls by dose curve; further: potency means the concentration at half of the fitted maximal effect; 0% is about no effect; nearly all actives have a fitted effect of over 55% in size
Active calls of the source: *; i = inactive; ? = inconclusive; . = no result shown. Unless noted, the call rests on the fitted dose curve; in most records, active means well fitted curve in the direction sought with a large enough effect; inconclusive means small, poorly fitted or top-dose-only effect, or another doubt; inactive means no such curve, though single readings can be large; an effect the other way counts as inactive or inconclusive.

SMILES	Cycloheximide cs	AmpC inh detg	AMA1 RON2 block	Shiga inhibitor	AmpC inh no detg	SARS PLP yeast
Cc1ccc(-c2nc3cc(C)ccc3o2)cc1	33*	3%	-1%	118*	-18%	-2%
CCN1CCN(C(=O)CCn2c(=O)c3cccn3c3cccnc32)CC1	-16	-8%	-12%	-9	-18%	-3%
Cc1ccc(S(=O)(=O)N(C)C)cc1-n1c(SCC(=O)Nc2ccc(F)c(F)c2F)nc2ccccc2c1=O	-3	-6%	3%	-7	-24%	-8%
C=CCn1nc2n(c1=O)-c1ccccc1SC2	13	-5%	3%	24	-13%	0%
CC(C)C(=O)Nc1ccc(NC(=O)c2ccc3c(c2)OCO3)cc1	-3	?	0%	-2	-9%	-1%
CC(C)N1CC(O)=C(c2nc3ccccc3[nH]2)C1=N	52*	?	79%	77*	-8%	1%
CCNC(=S)NNC(=O)c1cc(-c2cccc(OCC)c2)nc2ccccc12	14*	1%	34%	51	-41%	12%
CNC(=O)c1cc2c(=O)n3cc(C)ccc3nc2n(C(C)C)c1=N	-2	?	0%	-12	-7%	8%
O=C(COC(=O)C1CC(=O)N(Cc2ccco2)C1)c1ccc(OC(=O)c2ccccc2)cc1 (stereo not given)	33*	-17%	-23%	72*	95%	-17%
NC(=O)C(=CNc1nc(-c2ccc(Cl)c(Cl)c2)cs1)C(N)=O	4	-7%	.	8	14µM*	2%
CC(C)CCNC(=O)c1ccc(OC2CCN(S(=O)(=O)N(C)C)CC2)cc1	40*	2%	2%	43	39%	-1%
FC(F)(F)c1cccc(NC(=S)NNC(=S)Nc2cccc(C(F)(F)F)c2)c1	10	26%	.	22	-34%	-7%
O=C(CCS(=O)(=O)c1ccccc1)Nc1ccc(-c2nc3ccccc3s2)cc1	33*	-13%	-9%	69	-48%	14%
Cc1nc(Cc2nnc(SCc3nc(N)nc(Nc4ccccc4C)n3)o2)cs1	-1	?	11%	-4	10%	0%
CCCSc1nc2c(cnn2-c2ccccc2)c(=O)n1N	43*	5%	43%	50*	-16%	-1%
CC(=O)Nc1nc(COc2ccc3ccccc3c2)cs1	52*	-14%	3%	97*	-17%	-4%
CCCCc1nc2cc(C(=O)N3CCCCC3CCNC(C)=O)ccc2o1 (stereo not given)	2	-14%	20%	4	22%	24%
CSC1=NCCN1C(=O)c1ccc2ccccc2c1	7	5%	-6%	48	-2%	0%
COc1ccccc1N1CCN(/N=C/c2cccc(Cl)c2)CC1	38*	-5%	14µM*	151*	-6%	7%
COc1cccc(NC(=O)N2CCN(c3nc(-c4cccc(OC)c4)cs3)CC2)c1	10	-3%	-19%	2	-41%	-1%
COc1cc2c(cc1OC)-c1cc(Nc3ccccc3)nc(=O)n1CC2	-4	2%	-25%	1	14%	0%
COc1ccccc1N1CCN(c2nc3ccccn3c(=O)c2C=O)CC1	29*	-5%	2%	35*	3%	-1%
CCOCCCNCc1ccc(OCc2ccccc2Cl)cc1	-4	?	2%	-13	23%	-20%
CCO/C([O-])=N/c1sn[n+](C)c1C	-3	1%	2%	0	-6%	0%
COC(=O)c1cc(-c2ccc(C)cc2)n[nH]1	48*	3%	3%	82*	-3%	-1%
O=C(CCC1CCCN(C(=O)C2CCCC2)C1)NCc1ccc(F)c(F)c1 (stereo not given)	12	1%	-7%	28	52%	-1%
CCCCCCCCN1C(=O)[C@H](CC(=O)NCc2cccc3ccccc23)C[C@@]2(C(=O)OCC)CCCC=C12	.	.	-6%	.	.	.
